The source of these data is PMC12136788.

To fix the notation:
T1: UNK ZnF1-6 (called full-length) (human, UniProt Q9C0B0 30-357)
T1 sequence: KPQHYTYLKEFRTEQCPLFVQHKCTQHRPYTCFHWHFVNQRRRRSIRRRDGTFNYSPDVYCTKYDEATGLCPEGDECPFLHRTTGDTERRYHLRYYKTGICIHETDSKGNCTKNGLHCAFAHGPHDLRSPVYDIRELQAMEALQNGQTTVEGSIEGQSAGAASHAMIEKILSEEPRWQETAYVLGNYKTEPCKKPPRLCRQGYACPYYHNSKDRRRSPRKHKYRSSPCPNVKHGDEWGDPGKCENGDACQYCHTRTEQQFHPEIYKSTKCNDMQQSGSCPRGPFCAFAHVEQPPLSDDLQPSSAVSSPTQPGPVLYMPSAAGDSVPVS

B1: chr4:113382420:113382521:+|3pUTR|ENSG00000145362|msi1|FALSE|bound_elsewhere (ssRNA)
RNA: GGGAGUUCUACAGUCCGACGAUCUCUUCAGGUCUUUAGAUCUUGGACAAGUUGGCAGGGUAUUUUAAAAGCUAUAACUACUGUAGUUUUCCAGUUUUCAUUGCUGCUUUAGCAAACCACGCUGUCUUACAGUGGUACUUUCUUCAACAGAGGAUUGAGCAUCA
B2: chr2:171482635:171482736:+|3pUTR|ENSG00000115827|unk|FALSE|unique (ssRNA)
RNA: GGGAGUUCUACAGUCCGACGAUCCAAGAGUGUUUCAGAAUAGGAUGUCUUAAGACUUCAGUCAUGUCAGAGAUUUUUUUUUUUAGGUGAUUAUUGAGUUUCUCCUUCUCCUUUAAGUCAUCACCUUCCUUUUAUGAAAUGAUACAACAGAGGAUUGAGCAUCA
B3: chr9:104535772:104536723:-|CDS|ENSG00000204246|control|control|control (ssRNA)
RNA: GGGAGUUCUACAGUCCGACGAUCGACAAGCUCAUUUCUCUGUUUUAUGGGGUAGUGACACCCAUGCUGAAUCCUAUACUCUAUAGCUUGAGAAAUAAGGAUGUAAAAGCUGCUGUAAAAUAUUUGCUGAACAAAAAACCAAUUCAACAGAGGAUUGAGCAUCA
B4: chr8:23842113:23842214:-|3pUTR|ENSG00000159167|msi1|FALSE|unique (ssRNA)
RNA: GGGAGUUCUACAGUCCGACGAUCACUUUAGACAUUUUUGUGCCAUUAUAUUUGCAUUAUGUAUUUAUAAUUUAAAUGAUAUUUAGGUUUUUGGCUGAGUACUGGAAUAAACAGUGAGCAUAUCUGGUAUAUGUCAUUAUUUAUCAACAGAGGAUUGAGCAUCA
B5: ENSG00000112936:stop:overlap|stop_codon|ENSG00000112936|stop_codon|NA|stop_codon (ssRNA)
RNA: GGGAGUUCUACAGUCCGACGAUCGAUGCAGAGGGCAGAGCAUCUCUGUCACCAGCAUAAGGCCUUGUGCUGCGGAAACCCAGUAGGCUCCUGGAGGCCCUGGUCAGCUUGCUUGGAAUCCAGCAGGCAGCUGGGGCUGAGUGACAACAGAGGAUUGAGCAUCA
B6: ENSG00000170312:stop:overlap|stop_codon|ENSG00000170312|stop_codon|NA|stop_codon (ssRNA)
RNA: GGGAGUUCUACAGUCCGACGAUCGCAAAAUGGCACUGAAUCAUCCAUAUUUUAAUGAUUUGGACAAUCAGAUUAAGAAGAUGUAGCUUUCUGACAAAAAGUUUCCAUAUGUUAUAUCAACAGAUAGUUGUGUUUUUAUUGUUACAACAGAGGAUUGAGCAUCA
B7: chr2:69942770:69942871:+|3pUTR|ENSG00000059728|unk|FALSE|unique (ssRNA)
RNA: GGGAGUUCUACAGUCCGACGAUCUGUUUCCAGAUGUUUCUUUAUGUAAAUAUGACGCCAAUGUAAAUCCUGUGUCAAGAUCAUAGAGAAUGGUGCUUUUUACUACAGUUAGCACAUGCAUUUUUAGAAACUACUACAUGUUUUCAACAGAGGAUUGAGCAUCA
B8: ENSG00000114439:stop:overlap|stop_codon|ENSG00000114439|stop_codon|NA|stop_codon (ssRNA)
RNA: GGGAGUUCUACAGUCCGACGAUCUUCAUUGUAAAACAUUGUGCUUUACCUACUACCCUAGCCUUGUCUUUACCGAGGGAUGCUAGUGAGUCCAAGUGGUGGAAAAUAUAGACUGCAAACAAGUGCUUGUUGCCCCACACGGCCCAACAGAGGAUUGAGCAUCA
B9: ENSG00000117906:stop:overlap|stop_codon|ENSG00000117906|stop_codon|NA|stop_codon (ssRNA)
RNA: GGGAGUUCUACAGUCCGACGAUCAGUCCUUUAGGAAGCAUCAAUGUGGAGGUUUGGGGCUCCAUCCUCAGAGCCAGUCUGCUUAGCUUCACAUUUAGCUCCAGCACUUCACGGUUGUGUAACUUUGGCUUCACUUAAAGGACACAACAGAGGAUUGAGCAUCA
B10: chr12:104348774:104348848:+|3pUTR|ENSG00000198431|msi1_unk|total|mutant (ssRNA)
RNA: GGGAGUUCUACAGUCCGACGAUCCGUUGUCAAGUUUUCCCGGGUUGAAUUUUUUUCUUUUUUCUCCAUGGUGUUAAUGAUAUCCGAGAUGAAAAACGUCCGCAGUUGAUUUUUGUCCAAAAGCAAGUCAUGGCCCGAGUAUCCCAACAGAGGAUUGAGCAUCA
B11: chr10:62094764:62094865:+|3pUTR|ENSG00000150347|msi1|FALSE|unique (ssRNA)
RNA: GGGAGUUCUACAGUCCGACGAUCGAUGAACUCCCCAACCCACUGUGCCCCUCCCGCAACACUACCAGUAGACUUUAGAACCAUAGUUAACUAAGUCUUUUACCUCUGAGAUACUUAAUUCUGGGAAAAUUGGUGACAAUUUUCCAACAGAGGAUUGAGCAUCA
B12: chr12:95514132:95514176:+|3pUTR|ENSG00000111142|msi1_unk|FALSE|overlapping (ssRNA)
RNA: GGGAGUUCUACAGUCCGACGAUCCUUUUAAAUGCUAACUGUUUUUCCCCUUCCUGUCUAGGAAAAUGCUAUAAAGCUCAAAUUAGUUAGGAAUGACUUAUACGUUUUGUUUUGAAUACCUAAGAGAUACUUUUUGGAUAUUUACAACAGAGGAUUGAGCAUCA
B13: chr15:100649042:100649144:+|3pUTR|ENSG00000183475|unk|FALSE|unique (ssRNA)
RNA: GGGAGUUCUACAGUCCGACGAUCUACCUCUGCUUUUCUUUUGCUGUGCUCUUGUUUUUAACUUAUUUUUUUUUUAACAACUGUAGUACACUACCCUGAGACACUGCAUCUCGAUUUCUAUCUCUAGUUAGAGUUGUACUUUUACAACAGAGGAUUGAGCAUCA
B14: chr4:65323451:65323552:-|3pUTR|ENSG00000145242|msi1|FALSE|unique (ssRNA)
RNA: GGGAGUUCUACAGUCCGACGAUCAUCAAGAAAAAGUACAAUACAGGGUGUAUAUUUAUUUUUUGUGUUAUAAAGUUUACUUUUAGUUGCUCUUCUAGAGAUUAUUAGGUAAUAAAUGUGUAUAUACUGUAUAAUUUGCAAUAUCAACAGAGGAUUGAGCAUCA
B15: chr18:55223968:55224079:-|3pUTR|ENSG00000196628|unk|FALSE|unique (ssRNA)
RNA: GGGAGUUCUACAGUCCGACGAUCUAUAAAGCUUUGUUUGUCUAGUGCUCUUUUGCUAUAAAAUAGACUGUAGUACACCCUAGUAGGAAAAAAAAAAAACUAAAUUUAAAAAUAAAAAAUAUAUUUGGCUUAUUUUUCGCAGGACAACAGAGGAUUGAGCAUCA
B16: chr1:42278343:42278454:-|CDS|ENSG00000198815|unk|FALSE|bound_elsewhere (ssRNA)
RNA: GGGAGUUCUACAGUCCGACGAUCAAAAAGAAAAUGACUUUAAGUGAAAUUUAUCAGUGGAUUUGUGAUAACUUCCCAUAUUAUAGAGAGGCUGGCAGUGGUUGGAAGGUAAGGAUUUUAUUUAAAUUAUUACUUUUAUGAAGUCAACAGAGGAUUGAGCAUCA
B17: chrX:115010634:115010735:-|CDS|ENSG00000123496|msi1|FALSE|unique (ssRNA)
RNA: GGGAGUUCUACAGUCCGACGAUCUGGAUCAUCAGAGAACAAGCCUAUCAGAUCCAGUUAUUUCACUUUUCAGCUUCAAAAUAUAGGUGAUGUAAACCAACAAACAACUUCAAAUUCAUUGUUUCUAGUUUAGGCCAUUUACAACAACAGAGGAUUGAGCAUCA
B18: chr18:54155150:54155251:-|3pUTR|ENSG00000134046|unk|FALSE|unique (ssRNA)
RNA: GGGAGUUCUACAGUCCGACGAUCUUUCCACUGGCUUUUGCCUGUAAGAAAAAAAAUGUACCCGAGCACAUAGAGCUUUUUAAUAGCACUAACCAAUGCCUUUUUAGAUGUAUUUUUGAUGUAUAUAUCUAUUAUUCAAAAAAUCAACAGAGGAUUGAGCAUCA
B19: chr18:68676332:68676434:-|3pUTR|ENSG00000166479|msi1_unk|FALSE|overlapping (ssRNA)
RNA: GGGAGUUCUACAGUCCGACGAUCAUCAAGAUUAUGAGGUUAAAAAUAAUGUGGUUUUAUAUAGCAUAGUGGUUUUAUUUUGUUAGUUAUUUUUAAAGGAGAAGAAAUGUUACUUUUUAACUUUAUACUCAGUUGCAUUAUCAUCAACAGAGGAUUGAGCAUCA
B20: chr16:21983864:21984660:-|three_prime_utr|ENSG00000155714|control|control|control (ssRNA)
RNA: GGGAGUUCUACAGUCCGACGAUCAAAGAAAAUUGAGCUGGCAAAAGAUGAAUCUUUCACAAGCAGUGAUGAUAAUGAAAAUGUAGAUUUAGAUAAAAGACUUCAAUAUUAUAGAUAUCCGUGGUCAACUGUGCAUCACCCUGCCAACAGAGGAUUGAGCAUCA
B21: chr2:99394746:99394872:+|CDS|ENSG00000158417|unk|FALSE|unique (ssRNA)
RNA: GGGAGUUCUACAGUCCGACGAUCGAUGUGAGAAUUGAACGAGAUGCACAAGAAAUGGCUGAUAGUUUAGGAGUUAGAAUUUUUAGUGCAGAAAUUAUUUAUCAUUUAUUUGAUGCCUUUACAAAAUAUAGACAAGACUACAAGCAACAGAGGAUUGAGCAUCA
B22: chr3:98797553:98797658:-|3pUTR|ENSG00000057019|msi1|FALSE|unique (ssRNA)
RNA: GGGAGUUCUACAGUCCGACGAUCAUUUCAUUCAUUGAAGAAUCAAUACAUAUUUUGUUUCAAAAUGUUUGAAACAAAAGACAUAGAUGGUAGACUUUUAUUAAAACAUAUAUGGAUGUGGAAAGCACAUAUAUUAAUGCAGUCCAACAGAGGAUUGAGCAUCA
B23: chr22:49888080:49888186:+|3pUTR|ENSG00000100426|unk|FALSE|unique (ssRNA)
RNA: GGGAGUUCUACAGUCCGACGAUCUGGCUUAUUAACAGGGAAGAAGCUUGUUAUAUUCCAGUUGUAAGAAUAGCCUUAGUGUUUAGAUUUUUUUAUGAUAGGGAAGAUGCGGCCAUCACUGGGAUAUUUUCAAAUCCCAAGGACCAACAGAGGAUUGAGCAUCA

The full ranking holds about 5,800 sequences; the median of “enrichment r” is about 0.68, and the highest 2% start at about 11. For the sample, the highest values were picked, then their nearest neighbours and some sequences at random.

The assay concerns the target T1, UNK ZnF1-6 (called full-length). Put plainly: nsRBNS (natural sequence RNA bind-n-seq); RBNS binding buffer (assumed for nsRBNS): 25 mM Tris pH 7.5, 150 mM KCl, 3 mM MgCl2, 0.01% Triton X-100, 500 ug/ml BSA, 20 U/ml SUPERase-In, 4 C; UNK is unkempt and MSI1 is Musashi-1; names of the RNAs are library labels; protein concentration not given here; high values mean tight binding.
With B1, the binding signal worked out at 0.392 enrichment R.
On to B2, for which the binding signal is 1.03 enrichment R.
B3: the binding signal is 0.451 enrichment R.
On to B4, for which the binding signal was 3.25 enrichment R.
For B5, the binding signal worked out at 0.329 enrichment R.
B6 came in with a binding signal of 0.706 enrichment R.
Consider B7, for which the binding signal was 0.538 enrichment R.
As to B8, the binding signal is 0.604 enrichment R.
B9 came in with a binding signal of 0.657 enrichment R.
With B10 the figure was 0.359 enrichment R; with B11, 3.7 enrichment R; with B12, 2.63 enrichment R.
In turn, B13 had a binding signal of 5.29 enrichment R.
As to B14, the binding signal amounted to 3.94 enrichment R.
Molecule B15 gave a binding signal of 39.5 enrichment R.
B16 displayed a binding signal of 3.38 enrichment R.
On to B17, for which the binding signal was 0.759 enrichment R.
In turn, B18 showed a binding signal of 5.14 enrichment R.
With B19, the binding signal turned out to be 48.4 enrichment R.
B20 registered a binding signal of 2.22 enrichment R.
Regarding B21, the binding signal turned out to be 15.9 enrichment R.
B22 displayed a binding signal of 1.11 enrichment R.
On to B23, for which the binding signal came to 11.3 enrichment R.
